Results on 93 molecules are retold here after PubChem BioAssay AID504467 (National Center for Advancing Translational Sciences (NCATS), 2011).

SMILES strings stand for the structures. In all, about 330,000 compounds went through this assay and about 7,700 (2.3%) were called active. About 26% were inconclusive and are not listed. Calls come from the whole dose curve; as a rule, active = well fitted inhibition curve with a large enough effect; inconclusive = small, poorly fitted or top-dose-only effect, or effect the other way; inactive = flat fitted curve, though single readings scatter. The list comes from a sample in which actives are over-represented; it also holds similar structures and randomly drawn compounds. A call without a number means that no potency is given here.
Potency is the fitted concentration of half-maximal effect.

This test in a line: qHTS screen for small molecules that inhibit ELG1-dependent DNA repair in human embryonic kidney (HEK293T) cells expressing luciferase-tagged ELG1. Note: nearly all actives have a fitted effect of over 55% in size. The following applies: HEK293T ELG1-luciferase reporter, luminescence, 16 h, DNA damage induced by 5-fluorouridine; series mostly up to 46.1 µM. In short, it runs like this: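 Step one: seed 2,000 cells per well. Step two: pin-transfer compound or DMSO alongside 5-fluorouridine. Step three: incubate 16 hr, 37 °C, 5% CO2. Step four: add ONE-Glo, wait 30 min, read luminescence.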
As to `O=C(COC(=O)c1cccc(Cl)c1)NC(=O)NCc1ccccc1`, the Potency result is “inactive”. Take `COc1ccc(CCN(C)C(=O)C2CCCN(Cc3ccc(OC)c(OC)c3)C2)cc1OC` (stereo not drawn): the Potency result is “inactive”. In the case of `O=C(C1CCCN(S(=O)(=O)c2ccccc2)C1)N1CCN(c2ccc(F)cc2)CC1` (stereo not drawn) it was 11.6 µM (active).

With `c1ccc(-c2nc(NCc3ccco3)c3ccccc3n2)cc1`, the Potency entry is “inactive”. The result for `COc1ccc2oc(=O)cc(-c3cc4ccccc4o3)c2c1` reads “inactive”; that for `CCOc1ccc(CC(=O)NC2CCN(Cc3ccccc3)CC2)cc1`, “inactive”. The result for `CC(OC(=O)/C=C/c1ccccc1)C(=O)Nc1ccc(C(N)=O)cc1` (stereo not drawn) reads “inactive”; that for `O=S(=O)(NCC1CN(S(=O)(=O)c2ccc3c(c2)OCCO3)C1)c1c(F)cccc1F`, “inactive”; that for `O=C(Cc1ccc([N+](=O)[O-])cc1)Nc1ccc(C(=O)N2CCOCC2)cc1`, “inactive”. The result for `COc1ccc(CSc2nc(N3CCOCC3)c3c(c2C#N)CC(C)(C)OC3)cc1` reads 0.92 µM (active); that for `COc1ccc(NC(=O)c2cc([N+](=O)[O-])ccc2NC(=O)CNC2CCCCC2C)c(OC)c1` (stereo not drawn), “inactive”; that for `CCC(C)Sc1nc2c(c(=O)[nH]c(=O)n2C)n1CC(O)COc1cccc2ccccc12` (stereo not drawn), 8.2 µM (active).

For `COc1cc(/C=C2\CCCc3c2nc2ccccc2c3C(=O)O)cc(Cl)c1O`, the Potency result was “inactive”. The result for `Cc1ccc2c(c1)c1ncn(Cc3ccc(F)cc3)c(=O)c1n2C` reads “inactive”. Consider `COc1ccc(/C(C)=N/Nc2cc(C(F)(F)F)ccc2Cl)c(OC)c1`, for which the Potency result is “inactive”. Turning to `Cc1[nH]c(=O)c(C(=O)/C=C/c2ccccc2)c2c1CCCC2`, the Potency was 8.2 µM (active). In the case of `O=C(NCCc1ccc(F)cc1)c1ccc(S(=O)(=O)N2CCCCC2)cc1` it was “inactive”; in that of `C=CCn1c(CSc2nc3ccccc3s2)nnc1SCC(=O)NCc1ccco1`, “inactive”. In the case of `Cc1cccc(NC(=O)c2nnn(-c3cccc(C(F)(F)F)c3)c2N)c1` it was “inactive”; in that of `C=C(C)C(=O)Nc1cccc(C(C)=O)c1`, “inactive”; in that of `CC(=O)N1CCCc2cc(S(=O)(=O)N3CCCC(C(=O)N4CCN(c5cccc(Cl)c5)CC4)C3)ccc21` (stereo not drawn), 20.6 µM (active).

With `COC(=O)C(C)Sc1ccc2nnc(-c3cccc(F)c3)n2n1` (stereo not drawn), the Potency result is “inactive”. In the case of `COc1ccc2c(CC(=O)NNC(=O)c3ccccc3F)coc2c1` it was “inactive”.

For `Cc1cccc2cc(CN(C(=O)c3cccs3)c3ccccc3)c(=O)[nH]c12`, the Potency entry was “inactive”. In the case of `CC(C)CN(C(=O)COC(=O)c1ccc2ccccc2c1)c1c(N)n(Cc2ccccc2)c(=O)[nH]c1=O` it was “inactive”. As to `COc1ccc(CC(=O)Nc2cc(S(=O)(=O)N3CCCCC3)ccc2N2CCN(C)CC2)cc1`, the Potency entry was “inactive”. Consider `O=C(CN1CCCCCC1)N1c2ccccc2Sc2ccc(C(F)(F)F)cc21`, for which the Potency result was “inactive”. For `Cc1ccc(N(CC(=O)Nc2cccc(N(C)S(C)(=O)=O)c2)S(C)(=O)=O)cc1`, the Potency is 6.51 µM (active).

As for `O=C1CC2(CC(c3ccc(Cl)cc3)=NO2)C(=O)N1c1ccccc1` (stereo not drawn), the Potency entry was “inactive”. In the case of `COc1ccc(S(=O)(=O)Nc2ccc(S(=O)(=O)N3CCCCC3)cc2)cc1OC` it was “inactive”; in that of `Cc1ccc(CNC(=O)c2cc(-c3ccccc3C)n(CC3CC(c4cccc([N+](=O)[O-])c4)=NO3)n2)cc1` (stereo not drawn), “inactive”.

In the case of `CC1CC(=O)Nc2ccccc2N1C(=O)COc1ccc2cc(Br)ccc2c1` (stereo not drawn), the Potency result is “inactive”. Take `Cc1cc(C)cc(NC(=O)CCN2C(=O)c3ccccc3C2=O)c1`: the Potency entry was “inactive”.

In the case of `CC(=O)N1c2ccc(S(=O)(=O)N3CCC(C(=O)NC4CCCC(C)C4C)CC3)cc2CC1C` (stereo not drawn), the Potency result was “inactive”. As for `Cc1cccc(NC(=O)c2ccc3c(=O)n(CC4CCCO4)c(=S)[nH]c3c2)c1` (stereo not drawn), the Potency was 16.4 µM (active). The result for `CCCOc1ccc(C2=CSC3=NCCN23)cc1Cl` reads “inactive”. On to `CC(=O)N1CCSc2ccc(S(=O)(=O)N3CCC(C)CC3)cc21`, for which the Potency entry is “inactive”. In the case of `CCCN(CCC)c1ccc(C(O)c2nnc(-c3ccccc3)o2)cc1` (stereo not drawn), the Potency was 20.6 µM (active).

For `COc1cc(OC)c(N2CC(C(=O)Nc3cc(Cl)ccc3N3CCOCC3)CC2=O)cc1Cl` (stereo not drawn), the Potency result is “inactive”.

For `O=C(NC1CCN(Cc2ccccc2)CC1)c1c(F)cccc1F`, the Potency entry is “inactive”.

On to `O=C1COc2ccc(C(=O)COC(=O)c3cccnc3Cl)cc2N1`, for which the Potency entry is “inactive”. Turning to `COc1cccc(CNC(=O)CCC2CCCN(C(=O)c3ccc(F)c(Cl)c3)C2)c1` (stereo not drawn), the Potency result was “inactive”. `O=C(CC(=O)Nc1ccc(Cl)c(Cl)c1)N/N=C/c1ccc(O)cc1`: the Potency entry is “inactive”.

As for `CCOc1ccccc1NC(=O)Cn1nnc(C(=O)NCc2cccs2)c1N`, the Potency entry was “inactive”.

Consider `CC(C)COc1ccc(C(=O)NNC(=O)CCC(=O)c2cccs2)cc1`, for which the Potency result was “inactive”. In the case of `O=C1NC(Cc2ccc(O)cc2)c2nc3ccc(Cl)cc3c(=O)n2-c2ccccc21` (stereo not drawn) it was “inactive”. `COc1ccc(NC(=O)Cn2nnc(C(=O)NCCc3ccc(OC)c(OC)c3)c2N)cc1`: the Potency entry is “inactive”.

For `Cc1cc2oc(=O)cc(CN(C)Cc3ccc(OC(F)F)cc3)c2cc1Cl`, the Potency result is “inactive”. In the case of `COc1cccc(NC(=S)NCCCN2CCOCC2)c1` it was “inactive”; in that of `CC(Oc1cc2oc(=O)c3c(c2cc1Cl)CCCC3)C(=O)NCc1ccncc1` (stereo not drawn), “inactive”; in that of `Cc1cc(C)c(S(=O)(=O)N2CCC(C(=O)OCc3c(C)noc3C)CC2)c(C)c1`, “inactive”. Regarding `O=C(CN1C(=O)NC2(CCOc3ccccc32)C1=O)Nc1cccc([N+](=O)[O-])c1` (stereo not drawn), the Potency entry is “inactive”.

Regarding `CCN(C[C@H]1N[C@@](CC)(C(=O)OC)[C@H]2C(=O)N(Cc3ccccc3)C(=O)[C@@H]12)S(=O)(=O)c1ccccc1`, the Potency result is “inactive”. The result for `Cc1noc(COc2ccccc2OCC(O)CNC(C)(C)C)n1` (stereo not drawn) reads “inactive”; that for `O=C(C(NS(=O)(=O)c1cccc2nsnc12)c1ccccc1)N1CCN(c2ccccn2)CC1` (stereo not drawn), “inactive”. In the case of `COc1cc(/C=C/C(=O)N2c3ccccc3Sc3ccc(C(F)(F)F)cc32)cc(OC)c1OC` it was 9.2 µM (active). With `CCOCCn1[nH]c2ccccc2c1=O`, the Potency entry is “inactive”. Regarding `Oc1ccc(/C=N/Nc2nc(-c3ccccc3F)nc3ccccc23)c(O)c1`, the Potency was 14.6 µM (active). In the case of `C[C@H]1COC(=O)[C@H](CC(=O)OC(C)(C)C)C/C=C\C[C@@H](CC(=O)N[C@H](CO)Cc2ccccc2)C(=O)N1` it was “inactive”; in that of `N#Cc1cc([N+](=O)[O-])ccc1NC(=O)COC(=O)c1cnccn1`, “inactive”. The result for `O=C(c1cc(-c2ccc(Cl)s2)nc2ccccc12)N1CCOCC1` reads “inactive”; that for `COCCN(CCOC)c1nc(N)c2c(N)nc3c(c2c1C#N)CC(=O)N3Cc1ccc(Cl)cc1`, 5.17 µM (active); that for `Cc1ccc(NC(=O)CN(C)C(=O)c2ccc(Cl)c(S(=O)(=O)NCc3ccco3)c2)cc1`, “inactive”. The result for `CCOc1ccc(S(=O)(=O)Nc2ccc(S(=O)(=O)Nc3cc(OC)ccc3OC)cc2)cc1` reads “inactive”. As for `C#CCOCCOCCOCCNc1nc(N2CCN(C(=O)[C@H](CCCN=C(N)N)n3cc(C(N)[C@@H](C)CC)nn3)CC2)nc(N2CCN(C(=O)[C@H](CO)n3cc([C@@H](N)C(C)C)nn3)CC2)n1` (stereo partly drawn), the Potency result is “inactive”. In the case of `COc1ccc(CC(=O)Nc2c(C(N)=O)oc3ccccc23)cc1` it was “inactive”. The result for `O=C(COc1ccc(S(=O)(=O)N2CCCCC2)cc1)NCc1ccccn1` reads “inactive”; that for `Cc1cccc2cc(CN(Cc3cccs3)C(c3nnnn3C3CCCC3)C(C)C)c(=O)[nH]c12` (stereo not drawn), 11.6 µM (active); that for `O=C(c1ccc(Cl)nc1)N1CCN(S(=O)(=O)c2ccc3c(c2)OCCO3)CC1`, “inactive”. Regarding `Cc1ccc(Nc2nnc(SC(C)C(=O)NC3CC3)s2)cc1` (stereo not drawn), the Potency entry is “inactive”.

As for `COc1ccccc1Oc1ccc(S(=O)(=O)Nc2cccnc2)cc1`, the Potency entry was “inactive”. The result for `CC(NC(=O)COC(=O)c1ccc2c(c1)OCO2)c1ccccc1` (stereo not drawn) reads “inactive”. The result for `Cc1cccc(OCC(=O)NC(=S)Nc2ccccc2N2CCOCC2)c1` reads “inactive”; that for `Cc1cccn2c(=O)c3cc(C(=O)NCC4CCCO4)c(=N)n(Cc4ccc(F)cc4)c3nc12` (stereo not drawn), “inactive”. The result for `Cn1c(SCC(=O)N2CCCCC2)nc2c(c1=O)SCC2` reads “inactive”; that for `Cc1cc(Br)ccc1NC(=O)c1cnc(N2CCN(c3ccccn3)CC2)c2ccccc12`, 11.6 µM (active). As to `COc1ccc(Nc2cc(C)nc(-n3nc(C)cc3C)n2)cc1`, the Potency result was “inactive”.

For `COc1cc(C(=O)NCCOC(=O)c2cccc(N(C)C)c2)cc(OC)c1OC`, the Potency was 11.6 µM (active). In the case of `CCOc1ccc(OCC)c(NC(=O)CN(C)S(=O)(=O)c2cccc3nsnc23)c1`, the Potency is 16.4 µM (active). For `COc1cc(OC)cc(-c2nnc(SCC(=O)Nc3ccc(C(=O)O)cc3)s2)c1`, the Potency result was “inactive”. In the case of `COc1ccc(N(Cc2cc3ccc(C)cc3[nH]c2=O)S(=O)(=O)c2ccccc2)cc1` it was “inactive”; in that of `CCOC(=O)c1[nH]c2ccc(OC)cc2c1NC(=O)N1CCOCC1`, “inactive”. The result for `CCOc1ccc(NC(=O)c2cccc3c2C(=O)N(CC2CCCO2)C3)cc1` (stereo not drawn) reads “inactive”; that for `Cc1ccc(-c2nc(-c3cccnc3)sc2CC(=O)Nc2ccc(C)c(Cl)c2)cc1`, 16.4 µM (active). Consider `Cc1ccc(NC(=S)N(CCN2CCCCC2)Cc2ccco2)cc1C`, for which the Potency result is “inactive”. In the case of `COc1cccc(OCC(O)CN2CCN(CCO)CC2)c1` (stereo not drawn) it was “inactive”; in that of `Cc1ccc(N2C(=O)N3[C@@H]4c5ccccc5OC[C@@H]4[C@@H](c4ccccc4)[C@@]3(C)C2=O)cc1`, “inactive”; in that of `COc1cc(/C=N/NC(=O)c2cccnc2)ccc1OC(=O)c1cccc(Br)c1`, “inactive”. The result for `Cc1ccccc1NC(=O)CSC1=NCCN1` reads “inactive”. The result for `CC(C(=O)N1CCc2ccccc21)N(C)CC(=O)Nc1ccc(F)cc1` (stereo not drawn) reads “inactive”; that for `CCCCn1c(N)c(N(CC(C)C)C(=O)c2ccc(-n3c(C)ccc3C)cc2)c(=O)[nH]c1=O`, “inactive”; that for `COc1cccc(NC(=O)C2CCCN(c3ncnc4c3nc3n4CCCCC3)C2)c1` (stereo not drawn), 14.6 µM (active).

Take `COc1cc(NC(=O)C2=CC(c3ccc(C)cc3)=NS(=O)(=O)N2C)cc(OC)c1OC`: the Potency was 13 µM (active).
